We go through eight compounds from PubChem BioAssay (NCI).

Test systems include DU-145 prostate; K-562 leukemia; MALME-3M melanoma; MDA-MB-231 breast; RXF 393 renal; SF-268 CNS; SF-295 CNS; SF-539 CNS; UACC-257 melanoma; M14 melanoma; HCT-15 colon; HT29 colon; SNB-75 CNS; SNB-19 CNS; U251 CNS; PC-3 prostate; SK-MEL-5 melanoma; UACC-62 melanoma; LOX IMVI melanoma; SK-MEL-28 melanoma.
What all share (test): NCI-60 one-dose screen, 48 h (100 = growth as untreated, 0 = no growth, -100 = all killed)
Common to all, as to settings: 10 µM

About 83,000 compounds went through this panel and 20% of them were active in at least one assay; those are over-represented in the sample as a whole.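 Growth was measured after 48 h exposure to one concentration of compound in 96-well plates. Values under 10 count as active.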 A number with no mark means an inactive call. Activity calls are given as the source filed them.

`CC(C)=C1CCC(C)C/C1=N\N=C(N)N` (stereo not given): the growth in the test with DU-145 prostate is 105%; in the test with K-562 leukemia, 97.9%; with MALME-3M melanoma, 100%; with MDA-MB-231 breast, 113%; in the test with RXF 393 renal it was 107%; in the test with SF-268 CNS, 99.2%. Besides, the growth in the test on SF-295 CNS was 98.4%; in the test with SF-539 CNS, 104%; with UACC-257 melanoma, 93.5%; with M14 melanoma it was 102%; in the test with HCT-15 colon it was 99.7%; with HT29 colon, 102%. The growth in the test on SNB-75 CNS is 97.7%; with SNB-19 CNS, 97.5%; in the test with U251 CNS, 96.5%; in the test with PC-3 prostate, 87.9%; in the test on SK-MEL-5 melanoma it was 98.6%; in the test on UACC-62 melanoma, 103%. Moreover, the growth with LOX IMVI melanoma was 93.9%; in the test with SK-MEL-28 melanoma, 109%.

As to `CCCCC(=O)N(c1ccc(Nc2c3ccccc3nc3cc([N+](=O)[O-])ccc23)cc1)S(C)(=O)=O`, the growth in the test with DU-145 prostate is 26.3%; with K-562 leukemia, 64.3%; with MALME-3M melanoma, 92.7%; with MDA-MB-231 breast, 84.6%; with RXF 393 renal, 75.8%; in the test with SF-268 CNS, 53%. Moreover, the growth in the test with SF-295 CNS is 34.4%; with SF-539 CNS, 79.8%; with UACC-257 melanoma it was 79.8%; with M14 melanoma it was 92.9%; in the test with HCT-15 colon it was 76.3%; in the test on HT29 colon, 79%. In addition, the growth with SNB-75 CNS was 66.1%; with SNB-19 CNS, 69.5%; in the test with U251 CNS, 64.2%; in the test on PC-3 prostate, 52%; in the test on SK-MEL-5 melanoma, 69%; in the test with UACC-62 melanoma, 75.8%. The results for the growth in the test on LOX IMVI melanoma and in the test with SK-MEL-28 melanoma were 52.5% and 105%, respectively.

Consider `NC1CCC(Nc2nc(NCc3ccc(-c4cccs4)nc3)c3ncn(C4CCCC4)c3n2)CC1` (stereo not given), for which the growth is 8.83% (active) in the test with DU-145 prostate; -6% (active) in the test with K-562 leukemia; -74.7% (active) in the test on MALME-3M melanoma; -0.601% (active) in the test on MDA-MB-231 breast; -50% (active) with RXF 393 renal; -5.75% (active) with SF-268 CNS. Besides, the growth in the test on SF-295 CNS is 0.906% (active); in the test with SF-539 CNS it was -56.7% (active); with UACC-257 melanoma, -74.6% (active); in the test with M14 melanoma, -80.6% (active); in the test on HCT-15 colon, 0.306% (active); in the test with HT29 colon, -12.7% (active). Further, the growth with SNB-75 CNS was -63.5% (active); in the test on SNB-19 CNS, 10.2%; with U251 CNS, 3.21% (active); with PC-3 prostate, 1.6% (active); in the test on SK-MEL-5 melanoma, -96.8% (active); in the test with UACC-62 melanoma, -42.4% (active). Moreover, the growth in the test on LOX IMVI melanoma was -82.1% (active); in the test on SK-MEL-28 melanoma, -62.3% (active).

In the case of `CCCC(C)c1ccc(OCCCCCCN2CCNCC2)cc1` (stereo not given), the growth in the test with DU-145 prostate is 38.4%; in the test on K-562 leukemia, -34.1% (active); in the test with MALME-3M melanoma it was 37%; with MDA-MB-231 breast it was -0.569% (active); with RXF 393 renal it was -13.3% (active); in the test with SF-268 CNS it was 70.4%. In addition, the growth with SF-295 CNS is -6.71% (active); with SF-539 CNS, 56.1%; in the test with UACC-257 melanoma, 79%; with M14 melanoma, 57.5%; with HCT-15 colon, -39.3% (active); in the test with HT29 colon, 5.51% (active). Moreover, the growth in the test on SNB-75 CNS is 35.9%; with SNB-19 CNS, 56%; with U251 CNS, -2.39% (active); in the test with PC-3 prostate it was 49.4%; in the test with SK-MEL-5 melanoma it was 53.5%; in the test with UACC-62 melanoma, -46.4% (active). Also, the growth in the test on LOX IMVI melanoma is -88.3% (active); in the test on SK-MEL-28 melanoma it was 13.2%.

For the compound `COc1cccc2c1C(=O)c1c(O)c3c(c(O)c1C2=O)C[C@@](O)(C(=O)COC(=O)c1cccnc1)C[C@@H]3OC1CC(N)C(O)C(C)O1` (stereo not given in full), the growth in the test with DU-145 prostate is 7.78% (active); with K-562 leukemia it was 1.5% (active); in the test with MALME-3M melanoma, -66.7% (active); in the test on MDA-MB-231 breast, -18.6% (active); with RXF 393 renal it was -64.5% (active); with SF-268 CNS, -30% (active). For the same compound, the growth in the test on SF-295 CNS was -56.8% (active); in the test with SF-539 CNS, -36.4% (active); with UACC-257 melanoma, -54.7% (active); in the test on M14 melanoma it was -43.4% (active); in the test with HCT-15 colon, 32.9%; in the test with HT29 colon, -29.5% (active). The growth was -75% (active) in the test with SNB-75 CNS; 5.16% (active) in the test on SNB-19 CNS; -14.4% (active) in the test on U251 CNS; -41.8% (active) with PC-3 prostate; -49.1% (active) in the test with SK-MEL-5 melanoma; -88.4% (active) with UACC-62 melanoma. For the same compound, the values for the growth in the test with LOX IMVI melanoma and in the test on SK-MEL-28 melanoma were 0.723% (active) and -13.8% (active), respectively.

For `O=C(N/N=c1/ccoc2cccnc12)N1CCN(c2ncccn2)CC1`, the growth with DU-145 prostate is 50.5%; in the test with K-562 leukemia it was 9.99% (active); in the test with MALME-3M melanoma it was 55.5%; with MDA-MB-231 breast it was 40%; with RXF 393 renal, 66.8%; in the test on SF-268 CNS, 37.3%. Besides, the growth with SF-295 CNS is 15.9%; in the test with SF-539 CNS it was 45.3%; with UACC-257 melanoma, 5.91% (active); with M14 melanoma, 14.5%; with HCT-15 colon it was 24.9%; in the test with HT29 colon, 34.6%. In addition, the growth is 70.7% in the test with SNB-75 CNS; 35% in the test on SNB-19 CNS; 17.9% with U251 CNS; 26.2% in the test with PC-3 prostate; -36.8% (active) with SK-MEL-5 melanoma; 7.9% (active) in the test on UACC-62 melanoma. The growth with LOX IMVI melanoma is 18.1%; in the test with SK-MEL-28 melanoma, 48.4%.

In the case of `COc1ccc(C(C)=O)cc1N1C(=O)C2C(C1=O)C1(c3ccccc3)C(=O)C2(c2ccccc2)C(c2ccc(C)cc2)=C1c1ccc(C)cc1` (stereo not given), the growth is 19.1% in the test with DU-145 prostate; 11.7% with K-562 leukemia; 17% in the test with MALME-3M melanoma; 12.3% in the test on MDA-MB-231 breast; -4.28% (active) with RXF 393 renal; 13.8% in the test with SF-268 CNS. Also, the growth with SF-295 CNS is 1.18% (active); with SF-539 CNS it was 11.4%; in the test on UACC-257 melanoma, 16.2%; in the test with M14 melanoma, -28.1% (active); in the test with HCT-15 colon, 25.3%; in the test with HT29 colon it was 21.4%. The growth in the test on SNB-75 CNS is 57.3%; in the test on SNB-19 CNS, 29.7%; in the test with U251 CNS it was 14.8%; with PC-3 prostate, 12.6%; in the test on SK-MEL-5 melanoma, -29.1% (active); with UACC-62 melanoma, -70.9% (active). The growth in the test with LOX IMVI melanoma was 7.38% (active); in the test with SK-MEL-28 melanoma it was 37.6%.

With `CCCCCc1cc[n+](CC(=O)c2ccc(Cl)cc2)cc1`, the growth in the test with DU-145 prostate is 95.2%; with K-562 leukemia, 90.7%; in the test on MALME-3M melanoma, 89.8%; in the test with MDA-MB-231 breast it was 76.6%; with RXF 393 renal it was 95.6%; with SF-268 CNS, 84.7%. The growth was 94% with SF-295 CNS; 93.9% in the test with SF-539 CNS; 97.5% in the test on UACC-257 melanoma; 85.9% in the test with M14 melanoma; 98.5% in the test with HCT-15 colon; 64.7% in the test with HT29 colon. In addition, the growth was 84.4% with SNB-75 CNS; 96.7% in the test with SNB-19 CNS; 97.8% with U251 CNS; 85.7% with PC-3 prostate; 94.9% with SK-MEL-5 melanoma; 82.8% with UACC-62 melanoma. Moreover, the growth in the test with LOX IMVI melanoma was 87.4%; with SK-MEL-28 melanoma, 101%.
